{
  "source": "PubChem BioAssay AID624483",
  "about": "(NMMLSC, 2012)",
  "note": "Among all 360,000 compounds or so, about 11,000 (3.1%) were called active. About 2% were inconclusive and are not listed. The list comes from a sample in which actives are over-represented; it also holds similar structures and randomly drawn compounds. Values without a mark were called inactive. Rule as the data show it: active = fluorescence intensity above about 16000; inconclusive = no clear call, values can overlap the other calls; inactive = below that.",
  "data": [
    {"test": "counter-screen for toxin protease inhibitors: compound fluorescence, primary screen, artefact control for toxin protease inhibitor project, biochemical, multiplex microsphere, HTS (AID 624483)", "details": "compound autofluorescence counterscreen, microsphere flow cytometry; stronger effect = higher value", "values": [
      {"compound": "C/C(=N/NC(=O)c1ccncc1)c1ccc2c(c1)OCO2", "fluorescence intensity": 3750},
      {"compound": "CC1CCCN(C(=O)Cn2c(=O)oc3ccccc32)C1", "note": "(stereo unspecified)", "fluorescence intensity": 3850},
      {"compound": "Cc1cc(C)n(-c2nc(C(F)(F)F)nc3ccccc23)n1", "fluorescence intensity": 3100},
      {"compound": "CCC(CC)C(=O)Nc1cccc(C(=O)N2CCCC2)c1", "fluorescence intensity": 9330},
      {"compound": "O=C(O)CCC(=O)N(Cc1ccco1)c1nc(-c2ccccc2)cs1", "fluorescence intensity": "22500 (active)"},
      {"compound": "Cn1cnnc1Sc1ccc(S(C)(=O)=O)cc1[N+](=O)[O-]", "fluorescence intensity": 3290},
      {"compound": "COc1cccc(Cn2cc(/C=N/NC(=O)c3cc(O)cc(O)c3)c3ccccc32)c1", "fluorescence intensity": 5960},
      {"compound": "COc1ccc(C(C)(O)c2nc(-c3cc(F)cc(F)c3)cs2)cc1", "note": "(stereo unspecified)", "fluorescence intensity": 3820},
      {"compound": "Cn1c(=O)cc(OCCCC(=O)N2CCN(Cc3ccc4c(c3)OCO4)CC2)c2ccccc21", "fluorescence intensity": 9010},
      {"compound": "C#CCNC(=O)C[C@@H]1C[C@@]2(C(=O)OCC)CCCC=C2N(Cc2ccco2)C1=O", "fluorescence intensity": 4250},
      {"compound": "CC(C)(O)C#Cc1ncc(C(F)(F)F)cc1Cl", "fluorescence intensity": 4380},
      {"compound": "CCc1ccccc1NC(=O)CSc1nnc(CCNC(=O)OC(C)(C)C)o1", "fluorescence intensity": 6490},
      {"compound": "CCN(c1ccccc1)S(=O)(=O)c1ccc(NC(=O)C(C)(C)C)cc1", "fluorescence intensity": "23900 (active)"},
      {"compound": "CNC(=S)NNC(=O)c1cccn(Cc2ccccc2)c1=O", "fluorescence intensity": 4620},
      {"compound": "C/C(CCc1ccccc1)=N\\NC(=O)c1ccc(CN2CCOCC2)cc1", "fluorescence intensity": 2210},
      {"compound": "Cc1cc(C)cc(NC(=O)CSCc2cnn(-c3ccccc3)c2-n2cccc2)c1", "fluorescence intensity": 3720},
      {"compound": "O=C(Nc1ccc(S(=O)(=O)N2CCOCC2)cc1)c1ccc2ncsc2c1", "fluorescence intensity": 4800},
      {"compound": "CCCCNc1nc2c(c(=O)n(C)c(=O)n2C)n1Cc1cccc(OC)c1", "fluorescence intensity": 4560},
      {"compound": "O=C(CP(=O)(c1ccccc1)c1ccccc1)N1CCOCC1", "fluorescence intensity": 4810},
      {"compound": "O=C(N1CCCCC1)N1CCN(C(=O)N2CCCCC2)CC1", "fluorescence intensity": 3210},
      {"compound": "CC1CCN(C(=O)c2cc3nc(C4CC4)cc(C(F)(F)F)n3n2)CC1", "fluorescence intensity": 3040},
      {"compound": "CCOC(=O)c1cc(NC(=O)c2cccnc2)cc(C(=O)OCC)c1", "fluorescence intensity": "24800 (active)"},
      {"compound": "Cc1ccc(NC(=O)CSc2nnc(COc3ccccc3C)o2)cc1", "fluorescence intensity": 3160},
      {"compound": "OCCC#Cc1ccc(N2C(c3ccsc3)=Cc3ccc(F)cc3C2c2c[nH]c3ccccc23)cc1", "note": "(stereo unspecified)", "fluorescence intensity": 4910},
      {"compound": "CCOC(=O)C1CCCN(C(=O)c2ccc(C)c(F)c2)CC1", "note": "(stereo unspecified)", "fluorescence intensity": 3730},
      {"compound": "COc1ccc(-n2cnnc2SCC(=O)Nc2cccc(S(N)(=O)=O)c2)cc1", "fluorescence intensity": 5460},
      {"compound": "Nc1nc2c(Br)ccc(Br)c2cc1C(=O)NCCc1ccccc1", "fluorescence intensity": 6050},
      {"compound": "CCOC(=O)c1ccc2c(c1)nc(C)n2CC", "fluorescence intensity": 2830},
      {"compound": "COc1ccc(C(c2nnnn2C2CCCC2)N2CCN(C/C=C/c3ccccc3)CC2)cc1", "note": "(stereo unspecified)", "fluorescence intensity": 5910},
      {"compound": "O=C(Nc1ccc(N2CCOCC2)cc1)c1cccc(S(=O)(=O)N2CCOCC2)c1", "fluorescence intensity": 2540},
      {"compound": "COc1ccc(Sc2ccc(NC(=O)c3cccc(Cl)c3)cc2C#N)cc1", "fluorescence intensity": 3440},
      {"compound": "CCCN(CCC)CCNC(=O)c1cc2c(C)nc3ccccc3c2o1", "fluorescence intensity": "23700 (active)"},
      {"compound": "CCCCCCOC(=O)NCC(O)c1ccccc1", "note": "(stereo unspecified)", "fluorescence intensity": "17600 (active)"},
      {"compound": "COc1ccc(NC(=O)CN2C(=O)COc3ccc(S(=O)(=O)N4CCOCC4)cc32)cc1", "fluorescence intensity": 4800},
      {"compound": "Cc1ccc(NC(=O)c2ccco2)cc1", "fluorescence intensity": 3370},
      {"compound": "CCOc1ccc(/C=C(/C#N)c2nnc(N3CCOCC3)n2-c2ccccc2)cc1OC", "fluorescence intensity": 3950},
      {"compound": "CCCn1cc(SCC(N)=O)c2ccccc21", "fluorescence intensity": 6190},
      {"compound": "Nc1c(N(Cc2ccco2)C(=O)c2cccc(F)c2)c(=O)[nH]c(=O)n1Cc1ccccc1", "fluorescence intensity": 6060},
      {"compound": "CC(=O)N/N=C(\\C)c1ccc(Br)cc1Br", "fluorescence intensity": 4300},
      {"compound": "Cc1cc(C)c2cc(CN(Cc3cccs3)Cc3nnnn3CC3CCCO3)c(=O)[nH]c2c1", "note": "(stereo unspecified)", "fluorescence intensity": 11000},
      {"compound": "O=C(CNC(=O)c1cc2c(s1)CCC2)Nc1ccccc1Br", "fluorescence intensity": "24100 (active)"},
      {"compound": "COc1ccc(-c2nnn(Cc3nc(N)nc(N4CCCCC4)n3)n2)cc1", "fluorescence intensity": 4610},
      {"compound": "O=C(COC(=O)c1ccccc1C(=O)c1ccccc1)c1ccco1", "fluorescence intensity": "23700 (active)"},
      {"compound": "CC1(C)Oc2ccc3ccc(=O)oc3c2/C(=C/NCCO)C1=O", "fluorescence intensity": 2160},
      {"compound": "O=C(O)Cc1ccc(NC(=O)c2cccs2)cc1", "fluorescence intensity": "19700 (active)"},
      {"compound": "COc1cccc(CNC(=O)C2CC(=O)N(C3CCCCCCC3)C2)c1", "note": "(stereo unspecified)", "fluorescence intensity": 5720}
    ]}
  ]
}
